# According to publication PMC9911399, “Two distinct binding modes provide the RNA-binding protein RbFox with extraordinary sequence specificity”:
# Positions count from the first letter of the chain named. In all, about 16,000 sequences were measured (“ka relative to ugcaugu”: median about 0.096, highest 2% from about 0.35 on). The sample as a whole holds a higher share of the highest values than the screen did.
# T1: RBFOX1 RRM RbFoxmut (Fox-RRM*) (Homo sapiens, UniProt Q9NWB1 109-208, R118D;E147R;N151S;E152T)
# T1 sequence: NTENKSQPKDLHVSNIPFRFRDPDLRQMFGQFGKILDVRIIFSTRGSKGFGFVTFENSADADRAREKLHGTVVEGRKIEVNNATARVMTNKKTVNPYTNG
# B1: ACCCGUU (DNA:RNA)
# RNA: GGGAGACCGGAAUUCAGAUUGUCCACCCGUUUUAAAUCCCGUCGUAGCCACCA
# DNA 1: CAATCTGAATTCCGGTCTCCC
# DNA 2: TGGTGGCTACGACGGGATT
# B2: AUGGCUC (DNA:RNA)
# RNA: B1 RNA with C26U, C27G, C28G, G29C, U31C
# DNA 1: CAATCTGAATTCCGGTCTCCC
# DNA 2: TGGTGGCTACGACGGGATT
# B3: UAUUUAA (DNA:RNA)
# RNA: GGGAGACCGGAAUUCAGAUUGUCCUAUUUAAUUAAAUCCCGUCGUAGCCACCA
# DNA 1: CAATCTGAATTCCGGTCTCCC
# DNA 2: TGGTGGCTACGACGGGATT
# B4: AGCAGCG (DNA:RNA)
# RNA: B1 RNA with C26G, C28A, U30C, U31G
# DNA 1: CAATCTGAATTCCGGTCTCCC
# DNA 2: TGGTGGCTACGACGGGATT
# B5: GAAUGGU (DNA:RNA)
# RNA: B1 RNA with A25G, C26A, C27A, C28U, U30G
# DNA 1: CAATCTGAATTCCGGTCTCCC
# DNA 2: TGGTGGCTACGACGGGATT
# B6: GAUUGGC (DNA:RNA)
# RNA: B3 RNA with U25G, U29G, A30G, A31C
# DNA 1: CAATCTGAATTCCGGTCTCCC
# DNA 2: TGGTGGCTACGACGGGATT
# B7: GGAUGGU (DNA:RNA)
# RNA: B1 RNA with A25G, C26G, C27A, C28U, U30G
# DNA 1: CAATCTGAATTCCGGTCTCCC
# DNA 2: TGGTGGCTACGACGGGATT
# B8: GAAUGGC (DNA:RNA)
# RNA: B3 RNA with U25G, U27A, U29G, A30G, A31C
# DNA 1: CAATCTGAATTCCGGTCTCCC
# DNA 2: TGGTGGCTACGACGGGATT
# B9: CGAUGGC (DNA:RNA)
# RNA: B1 RNA with A25C, C26G, C27A, C28U, U30G, U31C
# DNA 1: CAATCTGAATTCCGGTCTCCC
# DNA 2: TGGTGGCTACGACGGGATT
# B10: GAUGGUU (DNA:RNA)
# RNA: B1 RNA with A25G, C26A, C27U, C28G
# DNA 1: CAATCTGAATTCCGGTCTCCC
# DNA 2: TGGTGGCTACGACGGGATT
# B11: GAGAAAU (DNA:RNA)
# RNA: B3 RNA with U25G, U27G, U28A, U29A, A31U
# DNA 1: CAATCTGAATTCCGGTCTCCC
# DNA 2: TGGTGGCTACGACGGGATT
# B12: GAACCCG (DNA:RNA)
# RNA: B1 RNA with A25G, C26A, C27A, G29C, U30C, U31G
# DNA 1: CAATCTGAATTCCGGTCTCCC
# DNA 2: TGGTGGCTACGACGGGATT
# B13: CCUUUUU (DNA:RNA)
# RNA: B1 RNA with A25C, C27U, C28U, G29U
# DNA 1: CAATCTGAATTCCGGTCTCCC
# DNA 2: TGGTGGCTACGACGGGATT
# B14: CGCACUG (DNA:RNA)
# RNA: B1 RNA with A25C, C26G, C28A, G29C, U31G
# DNA 1: CAATCTGAATTCCGGTCTCCC
# DNA 2: TGGTGGCTACGACGGGATT
# B15: GUAUUUU (DNA:RNA)
# RNA: B1 RNA with A25G, C26U, C27A, C28U, G29U
# DNA 1: CAATCTGAATTCCGGTCTCCC
# DNA 2: TGGTGGCTACGACGGGATT
# B16: AGGGGGA (DNA:RNA)
# RNA: B1 RNA with C26G, C27G, C28G, U30G, U31A
# DNA 1: CAATCTGAATTCCGGTCTCCC
# DNA 2: TGGTGGCTACGACGGGATT
# B17: AGGGAUG (DNA:RNA)
# RNA: B1 RNA with C26G, C27G, C28G, G29A, U31G
# DNA 1: CAATCTGAATTCCGGTCTCCC
# DNA 2: TGGTGGCTACGACGGGATT
# B18: AGGAAUG (DNA:RNA)
# RNA: B1 RNA with C26G, C27G, C28A, G29A, U31G
# DNA 1: CAATCTGAATTCCGGTCTCCC
# DNA 2: TGGTGGCTACGACGGGATT
# B19: AGGAAUC (DNA:RNA)
# RNA: B1 RNA with C26G, C27G, C28A, G29A, U31C
# DNA 1: CAATCTGAATTCCGGTCTCCC
# DNA 2: TGGTGGCTACGACGGGATT
# B20: AGGAGAC (DNA:RNA)
# RNA: B1 RNA with C26G, C27G, C28A, U30A, U31C
# DNA 1: CAATCTGAATTCCGGTCTCCC
# DNA 2: TGGTGGCTACGACGGGATT
# B21: AGGAGGA (DNA:RNA)
# RNA: B1 RNA with C26G, C27G, C28A, U30G, U31A
# DNA 1: CAATCTGAATTCCGGTCTCCC
# DNA 2: TGGTGGCTACGACGGGATT
# B22: ACCAGGA (DNA:RNA)
# RNA: B1 RNA with C28A, U30G, U31A
# DNA 1: CAATCTGAATTCCGGTCTCCC
# DNA 2: TGGTGGCTACGACGGGATT
# B23: AGGAUUG (DNA:RNA)
# RNA: B1 RNA with C26G, C27G, C28A, G29U, U31G
# DNA 1: CAATCTGAATTCCGGTCTCCC
# DNA 2: TGGTGGCTACGACGGGATT
# B24: AGGAUGU (DNA:RNA)
# RNA: B1 RNA with C26G, C27G, C28A, G29U, U30G
# DNA 1: CAATCTGAATTCCGGTCTCCC
# DNA 2: TGGTGGCTACGACGGGATT
# Target: T1, RBFOX1 RRM RbFoxmut (Fox-RRM*)
# Assay: EMSA; HiTS-Eq, 1 nM pool, 10 min; buffer printed only for the single-RNA assays: 10 mM Tris pH 7.5, 150 mM NaCl, 3.4 mM EDTA, 0.001% NP-40, 30 C
# Conditions: tags: His6 N-terminal (pET28a); label: 5' 32P
# Summary of the method: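 These values rest on relative association constants, computed from read-count changes of each RNA species versus the control reaction and normalised to the cognate motif. Reads came from free RNA recovered by 8% native PAGE after purified RbFox RRM (wild type or mutant) at increasing concentrations was equilibrated for 10 min in 50 µL with 1 nM of a 5′-radiolabelled pool with 7 randomized nucleotides and DNA-annealed flanks.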
row,Binder,binding signal
1,B1,0.0752 KA relative to UGCAUGU
2,B2,0.111 KA relative to UGCAUGU
3,B3,0.0892 KA relative to UGCAUGU
4,B4,0.113 KA relative to UGCAUGU
5,B5,0.748 KA relative to UGCAUGU
6,B6,0.145 KA relative to UGCAUGU
7,B7,0.201 KA relative to UGCAUGU
8,B8,0.592 KA relative to UGCAUGU
9,B9,0.101 KA relative to UGCAUGU
10,B10,0.0937 KA relative to UGCAUGU
11,B11,0.0893 KA relative to UGCAUGU
12,B12,0.0645 KA relative to UGCAUGU
13,B13,0.0758 KA relative to UGCAUGU
14,B14,0.125 KA relative to UGCAUGU
15,B15,0.118 KA relative to UGCAUGU
16,B16,0.149 KA relative to UGCAUGU
17,B17,0.476 KA relative to UGCAUGU
18,B18,1.4 KA relative to UGCAUGU
19,B19,0.261 KA relative to UGCAUGU
20,B20,0.0904 KA relative to UGCAUGU
21,B21,0.084 KA relative to UGCAUGU
22,B22,0.0755 KA relative to UGCAUGU
23,B23,0.583 KA relative to UGCAUGU
24,B24,0.339 KA relative to UGCAUGU
